Article PMC12136788
Numbering of substitutions follows the chain as printed. Whole data set: some 5,800 sequences, median “enrichment r” near 0.68, cut for the highest 2% near 11. Many of the other results were omitted from the sample, so the highest values are more common in it than they were.

T1: UNK ZnF1-6 (called full-length) (human, UniProt Q9C0B0 30-357)
T1 sequence: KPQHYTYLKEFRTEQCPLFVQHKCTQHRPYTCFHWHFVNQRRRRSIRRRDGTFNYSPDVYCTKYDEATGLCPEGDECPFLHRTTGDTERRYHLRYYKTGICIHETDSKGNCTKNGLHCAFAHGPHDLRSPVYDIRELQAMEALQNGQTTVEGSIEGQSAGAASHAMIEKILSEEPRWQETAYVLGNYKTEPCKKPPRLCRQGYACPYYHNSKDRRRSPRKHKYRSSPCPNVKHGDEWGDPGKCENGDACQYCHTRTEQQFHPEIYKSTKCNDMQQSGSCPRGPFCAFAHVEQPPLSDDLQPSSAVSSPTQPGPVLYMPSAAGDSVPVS

B1: chr3:107805913:107806014:+|3pUTR|ENSG00000114439|msi1_unk|FALSE|overlapping (ssRNA)
RNA: GGGAGUUCUACAGUCCGACGAUCUACAUGGAGAUUUAAGUUUAAGAUGGUUUAUAUAAUAGGUUAUACCUACAUUUAUAUUGUAGAAUAAAUAUUAAAAAGCCUGUUCCAGAGACUCCCAAGCAGCCUGGGCAGGCAGAUGUACAACAGAGGAUUGAGCAUCA
B2: chr8:144773268:144774605:-|CDS|ENSG00000196378|control|control|control (ssRNA)
RNA: GGGAGUUCUACAGUCCGACGAUCCACCAGAGGAUUCACACUGGGGAGAAACCCUACAAGUGUGGGGAGUGUGGGAAGCACUUUAGCGCCUACUCUUCCCUGAUUUAUCACCAGAGAAUCCACACCGGAGAGAAACCCUAUAAACAACAGAGGAUUGAGCAUCA
B3: chr7:123692404:123692516:-|CDS|ENSG00000106299|unk|total|mutant (ssRNA)
RNA: GGGAGUUCUACAGUCCGACGAUCCCUGCCUUCUGAUGGGGACCAUCAGGUUCCAACUACUGCAGGAAACAAAGCAGCUCUUUCCGAUCAAAUCCGAGAGGGUGCUCAGCUAAAAAAAGUGGAGCAGAACAGUCGGCCAGUGUCCAACAGAGGAUUGAGCAUCA
B4: chr2:32377587:32377702:+|CDS|ENSG00000115760|unk|FALSE|unique (ssRNA)
RNA: GGGAGUUCUACAGUCCGACGAUCGGUGAAAUGUCAGUAUAUCUCUGCUGUGGAUAAAGUUAUAUUUGUGGAUGAUUAUGCAGUAGGGUGUAGGAAGGACCUUAAUGGAAUCUUGUUGUUAGACACUGCUCUGCAAACUCCAGUCAACAGAGGAUUGAGCAUCA
B5: chr15:69268886:69268987:+|CDS|ENSG00000138604|unk|total|mutant (ssRNA)
RNA: GGGAGUUCUACAGUCCGACGAUCGGAGUUAAAGCUGUGUUUAUGAAUAAACAUGACUGGUAUGAAGAAUAUCCAACCACACCCCGCUCUUUUGUUUUAAAUGGCUUUAUGUAUUCUUUAAUUGGGCUGUAUGACUUAAAAGAACAACAGAGGAUUGAGCAUCA
B6: ENSG00000107863:be:win_3351|CDS|ENSG00000107863|bound_else_gene|NA|bound_elsewhere_windowed (ssRNA)
RNA: GGGAGUUCUACAGUCCGACGAUCAAAAGACAAAGGCACAUGGAGAAAAGGCAUUCCAAGUAUCAUGAGAAAGACAUUUGAGAAAAAGCCAACUGCUACAGGAACUUUCGGCGUCCGACUAGAUGACUGCCCACCAGCUCAUACCAACAGAGGAUUGAGCAUCA
B7: chr5:75599425:75599511:+|3pUTR|ENSG00000122008|msi1_unk|total|mutant (ssRNA)
RNA: GGGAGUUCUACAGUCCGACGAUCGAACCGCUUAAUUAAGAACUCACAGACUUUGACAAAGUGGUAACCCGACUUUUAAUUACCCGAUUCUUCAAAUCCGGCUUAAUGCCUGCCCGCAUGCCAAUCCAAUCCCAUGACUGAUGUCAACAGAGGAUUGAGCAUCA
B8: chr1:235448940:235449205:-|3pUTR|ENSG00000162885|unk|total|mutant (ssRNA)
RNA: GGGAGUUCUACAGUCCGACGAUCAACCGAGAAUUCCAUUAAAACCCGUCUUAUGACAGAUAUUAACUGUGUUCAGAUUUUAUCCGGCCCGCCCGUUUCUUUCUAUUUAAUAUUUAAAUCUUAUCAUGAAAUGCAGUGAUGAGCCAACAGAGGAUUGAGCAUCA
B9: chrX:85861749:85861850:-|3pUTR|ENSG00000188419|msi1|FALSE|unique (ssRNA)
RNA: GGGAGUUCUACAGUCCGACGAUCCUAAUUUAAAAUUUCAGAAAAUGCUAUUAAAGAAUUUUGAUUCAAGUAUUUAAACUGUUUAGUUAUGCAUGCUUCUUAUUAACCGAAAAUGAUAAUACCAUUUAGUUUAGUGAUCAGUAUCAACAGAGGAUUGAGCAUCA
B10: chr10:92030311:92030412:+|3pUTR|ENSG00000095564|unk|FALSE|unique (ssRNA)
RNA: GGGAGUUCUACAGUCCGACGAUCAUAUAAGAUUGAAACUGUAAAAUAUAUGCAACUGUGUGUUAUUUGUAGGAAAUGGUCACUAGAAAGAGCAAAAGAUUAUUCAGGUAUACAGGUUUUUUUUCAUUGUUUAGGAUUUUAACUCAACAGAGGAUUGAGCAUCA
B11: chr4:140550230:140550341:+|CDS|ENSG00000179387|unk|FALSE|unique (ssRNA)
RNA: GGGAGUUCUACAGUCCGACGAUCGAAUUUGACAAGUUUUGGUUUGAAGAAGAACCAGAAAGCAUUAUGUAUUUCAAUUUGUAUAGAGAGAAGUUUCAUGAAAAGAUUAAAGGACUUUUACUGGAUUGUAAUGUAGCACUUACUCAACAGAGGAUUGAGCAUCA
B12: chr2:167954955:167954998:-|3pUTR|ENSG00000198648|msi1_unk|FALSE|overlapping (ssRNA)
RNA: GGGAGUUCUACAGUCCGACGAUCGUUGUAUUUAGAAAUUAAUAUACUUAUAAAAUUAAGAUUUAUUAGCCAAACUUGAAUUCUAGUUUUAAAACUGACUGUGAAUUUUAUUUUUCAUAUAUUUAUGCAUUACACACCUUAGCUCAACAGAGGAUUGAGCAUCA
B13: chr5:75599425:75599511:+|3pUTR|ENSG00000122008|msi1_unk|FALSE|overlapping (ssRNA)
RNA: B7 RNA with C27U, C28A, C68U, C69A, C83U, C84A, C97U, C98A, C113U, C114A
B14: chr1:150220393:150220494:-|3pUTR|ENSG00000143401|msi1_unk|total|mutant (ssRNA)
RNA: GGGAGUUCUACAGUCCGACGAUCAUUGUAUGCCGAGAAAAAUUUUCAUUGACUCCCAUUGUGGAAUUCCCCCGCAAUUUAUUCCGACUUAAUUUUUUAAAUUCAAGCUUACUGUAUCCGUCAUUUUCCGCCCAUAAUUAAAACCAACAGAGGAUUGAGCAUCA
B15: chr1:235448940:235449205:-|3pUTR|ENSG00000162885|unk|FALSE|unique (ssRNA)
RNA: B8 RNA with C26U, C27A, C45U, C46A, C83U, C84A, C88U, C89A, C92U, C93A
B16: chr1:150220393:150220494:-|3pUTR|ENSG00000143401|msi1_unk|FALSE|overlapping (ssRNA)
RNA: B14 RNA with C32U, C33A, C71U, C72A, C83U, C84A, C117U, C118A, C127U, C128A
B17: chr2:167954955:167954998:-|3pUTR|ENSG00000198648|msi1_unk|total|mutant (ssRNA)
RNA: B12 RNA with U32C, A33C, U66C, A67C, U83C, A84C, U139C, A140C
B18: ENSG00000172071:stop:overlap|stop_codon|ENSG00000172071|stop_codon|NA|stop_codon (ssRNA)
RNA: GGGAGUUCUACAGUCCGACGAUCCAUCGGGAACAAAACAUUCAAGACAGUCCAACAACUCCCAUAGCCCUUUGCCAAGCAAUUAGCCUUAAGUUGUGCUAGCAACCCUAAUAGGUGAUGCAGAUAAUAGCCUACUUCUUAGAACAACAGAGGAUUGAGCAUCA

These binders were tested against T1, UNK ZnF1-6 (called full-length) (assay: nsRBNS (natural sequence RNA bind-n-seq); RBNS binding buffer (assumed for nsRBNS): 25 mM Tris pH 7.5, 150 mM KCl, 3 mM MgCl2, 0.01% Triton X-100, 500 ug/ml BSA, 20 U/ml SUPERase-In, 4 C; UNK is unkempt and MSI1 is Musashi-1; names of the RNAs are library labels; protein concentration not given here; high values mean tight binding).
For B1, the binding signal was 1.89 enrichment R.
Work on B2 yielded a binding signal of 0.587 enrichment R.
B3 gave a binding signal of 0.493 enrichment R.
Work on B4 yielded a binding signal of 0.488 enrichment R.
B5 was tested, and the binding signal was 0.547 enrichment R.
Binder B6 has a binding signal of 0.507 enrichment R.
B7 was tested, and the binding signal was 0.537 enrichment R.
B8 showed a binding signal of 2.39 enrichment R.
Work on B9 yielded a binding signal of 2.27 enrichment R.
Work on B10 yielded a binding signal of 3.36 enrichment R.
In the case of B11, the binding signal is reported as 0.651 enrichment R.
Work on B12 yielded a binding signal of 15.2 enrichment R.
Work on B13 yielded a binding signal of 38.5 enrichment R.
With B14 the binding signal was 2.56 enrichment R.
For B15, the binding signal was 35.6 enrichment R.
B16 showed a binding signal of 228 enrichment R.
B17 gave a binding signal of 3.43 enrichment R.
Binder B18 has a binding signal of 1.57 enrichment R.
